Most compounds without a hit are left out; they make up all but 3% or so of the library.
TROY NFkB inh: blocks TROY-dependent signaling in reporter cells | Q293 LMP1-TROYcd NF-kB luciferase reporter, 4 h | inhibition, % at 10 µM | 0.98% of 360,000 active;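 active = compounds whose plate-normalised and pattern-corrected inhibition of the luciferase reporter signal at the single screening dose is 50% or more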
EBV LMP1 NFkB: reduces LMP1-driven NF-kappaB luciferase signal | AID 504558 | 0.69% of 350,000 active | LMP1-induced NF-kappaB luciferase reporter cells, luminescence | inhibition, % at 12.5 µM; in the data active = inhibition above about 41%; inconclusive = no clear call, values can overlap the other calls
LGR2 inh: blocks bursicon-induced cAMP signaling via Drosophila LGR2 | HEK293 LGR2, CRE-luciferase, bursicon-stimulated, 4 h | inhibition, % at 9.99 µM | 0.35% of 380,000 active | AID 720647;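 active = drop in luminescence signal, shown as inhibition above about 50% in the replicate tests, limit read from the data, passing the limit was not always enough; inconclusive = probably only some replicates passing the limit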;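 note: agonist challenge used bursicon conditioned medium at about half maximal strength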
TWEAK Fn14 block: blocks TWEAK-Fn14 interaction in a reporter cell assay. TWEAK-stimulated Fn14 reporter cells, luciferase luminescence, 8 h. inhibition, % at 10 µM. 2% of 360,000 active. AID 1159606; in the data active = inhibition above about 50%
MITF TRPM1 inh: reduces MITF-dependent TRPM1 promoter luciferase signal; SK-MEL-5 TRPM1 promoter luciferase, 24 h; inhibition, % at 12.5 µM; 0.83% of 330,000 active; AID 488899;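 active = mean inhibition across replicates of 60% or more, whatever share of single replicates reaches that level; inconclusive = some that reach 60%, reason not given; inactive = mean inhibition across replicates below 60%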
MITF act: increases MITF-driven TRPM1 promoter luciferase signal | AID 588334 | 0.75% of 300,000 active | activation, % at 12.5 µM | SK-MEL-5 TRPM1-promoter luciferase, 24 h; % of positive control, neutral wells = 0;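 active = mean activation of at least 80% with every replicate also reaching 80%; inconclusive = mean reaches 80% but some replicate falls short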
Each line names hits and unclear results; the compound was inactive in the other large screens.

COc1cc(NS(C)(=O)=O)ccc1Nc1c2ccccc2nc2ccccc12	EBV LMP1 NFkB 57, MITF TRPM1 inh 79
NC(N)=N/N=C/c1ccc(Cl)c(Cl)c1	LGR2 inh 64 (no result: EBV LMP1 NFkB, MITF TRPM1 inh, MITF act)
C[C@@H]1CN([C@@H](C)CO)C(=O)c2cc(-c3cccnc3)cnc2O[C@@H]1CN(C)C(=O)C1CCCCC1	none (no result: TROY NFkB inh, EBV LMP1 NFkB, TWEAK Fn14 block, MITF TRPM1 inh, MITF act)
C[C@@H]1CN([C@@H](C)CO)S(=O)(=O)c2ccc(-c3cccc(F)c3)cc2O[C@H]1CN(C)CC1CC1	none (no result: TROY NFkB inh, EBV LMP1 NFkB, TWEAK Fn14 block, MITF TRPM1 inh, MITF act)
Nc1ccccc1SCC(=O)Nc1ccc2c(c1)OCO2	none
c1ccc(Oc2ncnc3oc(-c4ccccc4)cc23)cc1	TWEAK Fn14 block 96 (no result: LGR2 inh)
CSc1nc2ccc(NC(=O)c3cc4ccccc4o3)cc2s1	none
O=C(O)c1ccccc1NC(=O)C(c1ccccc1)c1ccccc1	none (no result: MITF act)
O=[N+]([O-])c1ccc(/C=N/n2cnc3ccccc32)s1	TWEAK Fn14 block 53.6, MITF TRPM1 inh 85.6
O=C(OCc1ccccc1)c1ccc2c(c1)-c1ccccc1C2=O	MITF act 113 (no result: LGR2 inh)
CC(C)C#Cc1cnc2c(c1)C(=O)N([C@H](C)CO)C[C@H](C)[C@H](CN(C)C(=O)Nc1cccc(F)c1)O2	none (no result: TROY NFkB inh, EBV LMP1 NFkB, TWEAK Fn14 block, MITF TRPM1 inh, MITF act)
CC(C)C[C@H]1CNC(=S)N1C[C@H]1CCCN1C[C@H](Cc1ccc(O)cc1)N1C[C@H](Cc2ccccc2)N(CCc2ccccc2)C1=S	none (no result: EBV LMP1 NFkB, MITF TRPM1 inh, MITF act)
C[C@@H]1CN([C@@H](C)CO)C(=O)c2cc(C#Cc3ccccn3)cnc2O[C@@H]1CN(C)Cc1ccncc1	none (no result: TROY NFkB inh, EBV LMP1 NFkB, TWEAK Fn14 block, MITF TRPM1 inh, MITF act)
Cc1cccc2nc(CSc3nnc4ccccn34)cn12	TWEAK Fn14 block 50 (no result: LGR2 inh, MITF act)
O=C(O)c1ccccc1C(=O)Nc1cccc([N+](=O)[O-])c1	none
Cc1c(C#N)c(NC(=O)CCl)n(Cc2ccccc2)c1C	MITF TRPM1 inh 81 (no result: LGR2 inh)
O=C(Nc1ccccc1O)C(c1ccccc1)c1ccccc1	TWEAK Fn14 block 64.5
COc1ccc(-n2ncc3c(SCC(=O)N4CCN(c5ccccc5OC)CC4)ncnc32)cc1	TWEAK Fn14 block 55 (no result: LGR2 inh, MITF act)
COc1cccc(C(C)(O)c2nc(-c3cc(F)cc(F)c3)cs2)c1 (centres undefined)	TWEAK Fn14 block 54 (no result: EBV LMP1 NFkB, MITF TRPM1 inh, MITF act)
CC1S/C(=C(\C#N)C(=O)NCc2ccco2)N(Cc2ccco2)C1=O (centres undefined)	EBV LMP1 NFkB 41 (no result: LGR2 inh)
CCOC(=O)/C(=C\c1ccccc1)C(=O)CCN1CCOCC1	MITF TRPM1 inh 84 (no result: MITF act)
COc1cccc(NC(=O)COC(=O)c2sccc2C)c1	MITF act 108
Cc1ccc(C(=O)N/C(=C\c2ccc(-c3ccc(Cl)cc3)o2)C(=O)NCCCN(C)C)cc1	MITF TRPM1 inh 85.7
Cc1c(C(=O)NCCC2=CCCCC2)oc2ccc(S(=O)(=O)N3CCOCC3)cc12	TWEAK Fn14 block 52.0 (no result: LGR2 inh, MITF act)
Cc1ccnc2c1ccc1c(C)ccnc12	EBV LMP1 NFkB 84, MITF TRPM1 inh 77 (no result: LGR2 inh)
O=C(CSc1nnc(-c2cccc(Cl)c2)o1)Nc1ccc2c(c1)OCCO2	MITF act 88.4
Cc1cccn2c(=O)c3cc(S(=O)(=O)c4ccccc4)c(=N)n(Cc4ccco4)c3nc12	none
Cc1ccc(NC(=O)C2CCN(c3ncnc4sc(C)c(C)c34)CC2)cc1S(=O)(=O)N(C)C	TROY NFkB inh 51, TWEAK Fn14 block 55
N/C(=N\OC(=O)COc1ccc(Cl)cc1Br)c1ccncc1	MITF act 92.0
COCC(=O)Nc1ccc2c(c1)[C@@H]1C[C@H](CC(=O)NCc3ccc(Cl)cc3)O[C@@H](CO)[C@@H]1O2	none (no result: TROY NFkB inh, EBV LMP1 NFkB, TWEAK Fn14 block, MITF TRPM1 inh, MITF act)
CC(=O)c1ccc(NC(=O)c2noc3c2CCC3)cc1	TROY NFkB inh 54, EBV LMP1 NFkB 65, LGR2 inh 64, TWEAK Fn14 block 94
O=C(O)CSc1cc(NS(=O)(=O)c2cccc([N+](=O)[O-])c2)c2ccccc2c1O	TROY NFkB inh 61.5, LGR2 inh inconclusive, TWEAK Fn14 block 90.7, MITF TRPM1 inh 75.8
COC(=O)c1ccccc1NC(=O)c1noc2c1CCCC2	none (no result: LGR2 inh)
CC(C)(C)C(=O)Nc1ccc(Sc2ccc([N+](=O)[O-])cc2)cc1	TWEAK Fn14 block 51.0
CCOC(=O)c1sc(-c2ccccc2)cc1N	none (no result: LGR2 inh, MITF act)
COc1ccc2c3c([nH]c2c1)[C@H](CO)N(S(=O)(=O)c1cn(C)cn1)CC31CCN(CC2CCCC2)CC1	none (no result: TROY NFkB inh, EBV LMP1 NFkB, TWEAK Fn14 block, MITF TRPM1 inh, MITF act)
N/C(=N\OC(=O)c1ccc(F)cc1)c1cccc([N+](=O)[O-])c1	MITF act 87
Cc1n(CC(O)COC2CCCCC2)c2ccccc2[n+]1C (centres undefined)	TWEAK Fn14 block 76 (no result: TROY NFkB inh, LGR2 inh)
COc1ccc(OC)c(NC(=O)N2CCCc3ccccc32)c1	TROY NFkB inh 76
C[C@@H]1CN([C@H](C)CO)C(=O)c2cc(NC(=O)Nc3ccc(F)cc3)ccc2O[C@@H]1CN(C)S(=O)(=O)c1ccc(Cl)cc1	none (no result: TROY NFkB inh, EBV LMP1 NFkB, TWEAK Fn14 block, MITF TRPM1 inh, MITF act)
COc1cc(/C=N/O)ccc1Oc1ccc([N+](=O)[O-])cc1[N+](=O)[O-]	none
COc1ccc(N=Cc2cc(Cl)ccc2O)cc1Cl	none
N/C(=N\OC(=O)c1ccc2c(c1)OCO2)c1cccc(Br)c1	MITF act 116
Nc1nc(N2CCN(C(=O)c3ccco3)CC2)nc2ccc(Br)cc12	MITF act 105 (no result: LGR2 inh)
O=c1[nH]c(=O)n(Cc2ccc(Oc3ccccc3)cc2)cc1Br	none
COC(=O)c1cnn(-c2cc(Oc3cccc(C)c3)ncn2)c1N	TWEAK Fn14 block 91.0 (no result: TROY NFkB inh, LGR2 inh)
COc1ccc(NC(=O)Nc2cccc(F)c2)c(OC)c1	none
CCN(CC)CCCNc1nc(-c2ccccc2)nc2ccccc12	none (no result: LGR2 inh)
CC(=O)[C@H]1CC[C@H]2[C@@H]3C[C@H](C)C4=CC(=O)CC[C@]4(C)[C@H]3[C@@H](O)C[C@]12C	EBV LMP1 NFkB 57
COc1ccc(NC(=O)N(C)C[C@@H]2OCCCC[C@@H](C)Oc3ccc(NC(=O)Nc4ccc(F)cc4)cc3C(=O)N([C@H](C)CO)C[C@H]2C)cc1	none (no result: TROY NFkB inh, EBV LMP1 NFkB, TWEAK Fn14 block, MITF TRPM1 inh, MITF act)
Cc1ccc(C(=O)N/C(=C\c2ccccc2)C(=O)NCC2CCCO2)cc1 (centres undefined)	none
O=C(N/N=C/c1cn(-c2ccccc2)nc1-c1cc2ccccc2o1)c1cccnc1	TROY NFkB inh 63.4, LGR2 inh inconclusive, TWEAK Fn14 block 84.6
Cc1ccccc1NCC(=O)N/N=C/C(Br)=C/c1ccccc1	TWEAK Fn14 block 57.7 (no result: LGR2 inh)
O=[N+]([O-])c1cc(C(F)(F)F)cc([N+](=O)[O-])c1NCCNC(=S)Nc1ccc(Cl)c(Cl)c1	TROY NFkB inh 58 (no result: MITF act)
O=C(c1ccc(Cl)cc1)C1CCN(Cc2ccccc2)CC1	none (no result: MITF TRPM1 inh, MITF act)
COc1ccc(C(=O)C(CN2CCCC2)c2ccccc2)cc1 (centres undefined)	MITF TRPM1 inh 64 (no result: LGR2 inh)
